Growth inhibition data for ten compounds are collected here from PubChem BioAssay (NCI).

The nature of assay [1]: NCI Yeast Anticancer Drug Screen. Data for the rad50 strain (AID 155).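 Also: 0% = growth of vehicle-only cultures of the same strain.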 As to conditions: S. cerevisiae rad50 strain growth inhibition, hits give high values. In outline:
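Genetically altered yeast (DNA repair pathway); compound treatment; growth inhibition vs vehicle ctrl.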

Assay [2] is described as follows: NCI Yeast Anticancer Drug Screen. Data for the mec2-1 strain (AID 157). The settings on record: S. cerevisiae mec2-1 strain, hits give high values. In outline: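 Vehicle-treated cultures served as reference for growth inhibition of compound-exposed mec2-1 yeast.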
Assay [3] can be described thus: NCI Yeast Anticancer Drug Screen. Data for the sgs1 mgt1 strain (AID 161).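 Also: 0% = growth of cultures given vehicle only.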 The settings on record: S. cerevisiae sgs1 mgt1 strain, hits give high values. In outline: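 Test agents were incubated with a DNA-repair-mutant yeast strain. Growth was then read and compared against vehicle-treated controls.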
A short description of assay [4]: NCI Yeast Anticancer Drug Screen. Data for the cln2 rad14 strain (AID 165).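 Also: 0% = growth equal to vehicle treated cultures.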 As to conditions: S. cerevisiae cln2 rad14 strain, hits give high values. An outline of the steps: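 Each compound was tested on cln2 rad14 yeast. Inhibition of growth was calculated against vehicle-exposed controls.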
A short description of assay [5]: NCI Yeast Anticancer Drug Screen. Data for the bub3 strain (AID 167). As to conditions: S. cerevisiae bub3 mutant strain, hits give high values. In outline:
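Yeast carrying a defined mutation is treated with each compound, and growth is compared with that of vehicle-exposed cells to give inhibition.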

Assay [6] can be described thus: NCI Yeast Anticancer Drug Screen. Data for the mlh1 rad18 strain (AID 175). As to conditions: S. cerevisiae mlh1 rad18 strain growth inhibition, hits give high values. In outline:
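Vehicle-treated cultures served as the reference for growth inhibition in a yeast strain carrying DNA damage repair alterations exposed to each compound.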

The mark [7] stands for this setting: at 5.0 µM (retest, dose inferred, filed as 0.5).
The mark [8] stands for this setting: at 50.0 µM (retest, dose inferred, filed as 5.0).

Compounds without any hit were thinned out: in the full panel of roughly 79,000, 15% have a hit. Unmarked numbers belong to inactive results. Activity calls are given as the source filed them. Rule as the data show it: active = growth inhibition above about 70%; inactive = the rest.

Turning to `CSC(=S)OC1CC(n2cnc3c(NC(=O)c4ccccc4)ncnc32)OC1CO[Si](C)(C)C(C)(C)C` (stereo not given), the growth inhibition in assay [1] (setting [7]) is 1%; in assay [1] (setting [8]), -1%; in assay [1] (at 50.0 µM), 6.5%; in assay [2] (setting [7]), 0%; in assay [2] (setting [8]), 2%; in assay [2] (at 50.0 µM), -3.65%. Moreover, the growth inhibition in assay [3] (setting [7]) was -1%; in assay [3] (setting [8]) it was 2%; in assay [3] (at 50.0 µM), 10.4%; in assay [4] (setting [7]), -1%; in assay [4] (setting [8]), 6%; in assay [4] (at 50.0 µM), 73% (active). Also, the growth inhibition in assay [5] (setting [7]) was -1%; in assay [5] (setting [8]) it was -5%; in assay [5] (at 50.0 µM) it was 1.45%; in assay [6] (setting [7]) it was 0%; in assay [6] (setting [8]), -1%; in assay [6] (at 50.0 µM) it was 16.6%.
As for `CN(C)Cc1ccc2[nH]c3c(c2c1)CCCC3`, the growth inhibition in assay [1] (setting [7]) was 4%; in assay [1] (setting [8]), 96% (active); in assay [1] (at 50.0 µM), 66.8%; in assay [2] (setting [7]), 11%; in assay [2] (setting [8]), 72% (active); in assay [2] (at 50.0 µM) it was 36.6%. Moreover, the growth inhibition in assay [3] (setting [7]) is 2%; in assay [3] (setting [8]) it was 90% (active); in assay [3] (at 50.0 µM) it was 43.7%; in assay [4] (setting [7]) it was 0%; in assay [4] (setting [8]), 72% (active); in assay [4] (at 50.0 µM), 21.2%. Also, the growth inhibition in assay [5] (setting [7]) was 1%; in assay [5] (setting [8]) it was 85% (active); in assay [5] (at 50.0 µM), 45%; in assay [6] (setting [7]), 28%; in assay [6] (setting [8]) it was 93% (active); in assay [6] (at 50.0 µM), 65.1%.
On to `NC(N)=Nc1ccc(Cc2ccc(N=C(N)N)cc2)cc1`, for which the growth inhibition in assay [1] (setting [7]) is 0%; in assay [1] (setting [8]), -3%; in assay [1] (at 50.0 µM) it was -33.2%; in assay [2] (setting [7]) it was 0%; in assay [2] (setting [8]) it was -4%; in assay [2] (at 50.0 µM) it was -58%. In addition, the growth inhibition in assay [3] (setting [7]) was 2%; in assay [3] (setting [8]), 0%; in assay [3] (at 50.0 µM), -17.9%; in assay [4] (setting [7]), 3%; in assay [4] (setting [8]), 2%; in assay [4] (at 50.0 µM) it was 45%. The growth inhibition in assay [5] (setting [7]) is 3%; in assay [5] (setting [8]), 2%; in assay [5] (at 50.0 µM), -10.2%; in assay [6] (setting [7]) it was -6%; in assay [6] (setting [8]), -4%; in assay [6] (at 50.0 µM) it was -39%.
For `BrC(Br)([P+](c1ccccc1)(c1ccccc1)c1ccccc1)[P+](c1ccccc1)(c1ccccc1)c1ccccc1`, the growth inhibition in assay [1] (setting [7]) is 18%; in assay [1] (setting [8]), 73% (active); in assay [1] (at 50.0 µM), 19.1%; in assay [2] (setting [7]), 9%; in assay [2] (setting [8]) it was 41%; in assay [2] (at 50.0 µM) it was 23.6%. For the same compound, the growth inhibition is 4% in assay [3] (setting [7]); 61% in assay [3] (setting [8]); 27.5% in assay [3] (at 50.0 µM); 4% in assay [4] (setting [7]); 24% in assay [4] (setting [8]); 35.4% in assay [4] (at 50.0 µM). The growth inhibition in assay [5] (setting [7]) is 4%; in assay [5] (setting [8]) it was 42%; in assay [5] (at 50.0 µM), 12.7%; in assay [6] (setting [7]) it was 15%; in assay [6] (setting [8]), 74% (active); in assay [6] (at 50.0 µM) it was 78.2% (active).
For `COc1cccc(C2c3cc4c(cc3OC(N3CCCC3)C2C)OCO4)c1` (stereo not given), the growth inhibition in assay [1] (setting [7]) is -16%; in assay [1] (setting [8]), 74% (active); in assay [1] (at 50.0 µM) it was 85.2% (active); in assay [2] (setting [7]) it was -34%; in assay [2] (setting [8]), 82% (active); in assay [2] (at 50.0 µM), 82% (active). Also, the growth inhibition in assay [3] (setting [7]) was -27%; in assay [3] (setting [8]), 54%; in assay [3] (at 50.0 µM), 77.8% (active); in assay [4] (setting [7]) it was -15%; in assay [4] (setting [8]), 67%; in assay [4] (at 50.0 µM) it was 76.3% (active). Moreover, the growth inhibition in assay [5] (setting [7]) is -30%; in assay [5] (setting [8]), 88% (active); in assay [5] (at 50.0 µM) it was 85% (active); in assay [6] (setting [7]) it was -32%; in assay [6] (setting [8]), 72% (active); in assay [6] (at 50.0 µM) it was 80.1% (active).
`Cc1ccccc1C(=O)C(C)c1ccccc1` (stereo not given): the growth inhibition in assay [1] (setting [7]) was -19%; in assay [1] (setting [8]), -6%; in assay [1] (at 50.0 µM), 6.35%; in assay [2] (setting [7]), -8%; in assay [2] (setting [8]) it was -4%; in assay [2] (at 50.0 µM) it was 9.25%. Further, the growth inhibition in assay [3] (setting [7]) is -2%; in assay [3] (setting [8]) it was -7%; in assay [3] (at 50.0 µM), 12.5%; in assay [4] (setting [7]), -35%; in assay [4] (setting [8]), -5%; in assay [4] (at 50.0 µM), 44.4%. Moreover, the growth inhibition in assay [5] (setting [7]) was -8%; in assay [5] (setting [8]), 3%; in assay [5] (at 50.0 µM), 4.5%; in assay [6] (setting [7]), -24%; in assay [6] (setting [8]), 4%; in assay [6] (at 50.0 µM), -9.2%.
For the compound `CCCCCCCCCCCCNCc1ccc2c(c1)OCO2`, the growth inhibition is 98% (active) in assay [1] (setting [7]); 96% (active) in assay [1] (setting [8]); 98.8% (active) in assay [1] (at 50.0 µM); 99% (active) in assay [2] (setting [7]); 97% (active) in assay [2] (setting [8]); 99.1% (active) in assay [2] (at 50.0 µM). In addition, the growth inhibition was 99% (active) in assay [3] (setting [7]); 96% (active) in assay [3] (setting [8]); 57.8% in assay [3] (at 50.0 µM); 99% (active) in assay [4] (setting [7]); 96% (active) in assay [4] (setting [8]); 95.9% (active) in assay [4] (at 50.0 µM). Moreover, the growth inhibition was 99% (active) in assay [5] (setting [7]); 95% (active) in assay [5] (setting [8]); 98.7% (active) in assay [5] (at 50.0 µM); 99% (active) in assay [6] (setting [7]); 95% (active) in assay [6] (setting [8]); 99% (active) in assay [6] (at 50.0 µM).
`COc1cccc2c1C1c3ccccc3Sc3cccc(c31)O2` (stereo not given): the growth inhibition in assay [1] (setting [7]) was 6%; in assay [1] (setting [8]), 3%; in assay [1] (at 50.0 µM), 5.2%; in assay [2] (setting [7]), 6%; in assay [2] (setting [8]) it was 3%; in assay [2] (at 50.0 µM), 18.3%. Moreover, the growth inhibition in assay [3] (setting [7]) is 4%; in assay [3] (setting [8]), 3%; in assay [3] (at 50.0 µM), 19.6%; in assay [4] (setting [7]), 1%; in assay [4] (setting [8]), -21%; in assay [4] (at 50.0 µM), 40.2%. Also, the growth inhibition in assay [5] (setting [7]) is -1%; in assay [5] (setting [8]) it was -2%; in assay [5] (at 50.0 µM), 43.9%; in assay [6] (setting [7]) it was 4%; in assay [6] (setting [8]) it was 1%; in assay [6] (at 50.0 µM), 21.1%.
In the case of `CCCCCC(Oc1ccc(Cl)cc1)C(=O)O` (stereo not given), the growth inhibition in assay [1] (setting [7]) was 2%; in assay [1] (setting [8]) it was 84% (active); in assay [1] (at 50.0 µM), 81.7% (active); in assay [2] (setting [7]), 2%; in assay [2] (setting [8]) it was 83% (active); in assay [2] (at 50.0 µM), 58.5%. Besides, the growth inhibition was 3% in assay [3] (setting [7]); 85% (active) in assay [3] (setting [8]); 80.2% (active) in assay [3] (at 50.0 µM); -1% in assay [4] (setting [7]); 87% (active) in assay [4] (setting [8]); 75.5% (active) in assay [4] (at 50.0 µM). The growth inhibition was 7% in assay [5] (setting [7]); 87% (active) in assay [5] (setting [8]); 71.5% (active) in assay [5] (at 50.0 µM); -15% in assay [6] (setting [7]); 89% (active) in assay [6] (setting [8]); 83.2% (active) in assay [6] (at 50.0 µM).
Consider `C=C(Br)CN(C)CC(=C)Br`, for which the growth inhibition is 0% in assay [1] (setting [7]); 40% in assay [1] (setting [8]); 82% (active) in assay [1] (at 50.0 µM); 7% in assay [2] (setting [7]); -19% in assay [2] (setting [8]); -17.1% in assay [2] (at 50.0 µM). For the same compound, the growth inhibition is 4% in assay [3] (setting [7]); -10% in assay [3] (setting [8]); 22.2% in assay [3] (at 50.0 µM); -15% in assay [4] (setting [7]); -50% in assay [4] (setting [8]); 0.15% in assay [4] (at 50.0 µM). The growth inhibition is -2% in assay [5] (setting [7]); 5% in assay [5] (setting [8]); -15% in assay [5] (at 50.0 µM); -6% in assay [6] (setting [7]); 25% in assay [6] (setting [8]); 62.5% in assay [6] (at 50.0 µM).
